High-throughput results (PubChem BioAssay)
T cruzi growth-1 – T. cruzi intracellular proliferation inhibitors, primary screen, cell-based, beta-gal Tulahuen parasites, NIH3T3 host, luminescence | T. cruzi beta-gal in NIH3T3, GalScreen luminescence, 90 h | inhibition, % at 8.34 µM | 5.9% of 77,000 active;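 active = mean inhibition above about 93%, with at least 55% of replicates each passing it, limit read from the data, passing the limit was not always enough; inconclusive = only one of those two conditions holds; inactive = neither condition holds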
Pf Dd2 inh – P. falciparum Dd2 growth inhibitors, primary screen, SYBR Green fluorescence, single dose replicates; AID 1159554, 2015; activity change, % at 10 µM; 72 h; active compounds read low; 2.3% of 94,000 active; in the data active = activity change below about -80%; inconclusive = no clear call, values can overlap the other calls
C diff HTS – C. difficile growth inhibitors, primary screen, HTS; 0.25% of 86,000 active; Clostridium difficile clinical isolate growth, OD600, 24 h; active compounds read low; growth activity, negative = inhibition, % at 16 µg/mL (by protocol);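 active = mean growth activity at or below -80% and every replicate also at or below -80%; inconclusive = mean at or below -80% but some replicate above -80%; inactive = mean growth activity above -80%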
T cruzi growth-2 – T. cruzi intracellular proliferation inhibitors, confirmation, cell-based, NIH3T3 host, beta-gal parasite, luminescence, cherry-pick; T. cruzi beta-gal in NIH3T3, GalScreen luminescence, 90 h; shares compounds with T cruzi growth-1; 72% of 5,600 active; inhibition, % at 8.35 µM;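 active = mean replicate inhibition above about 95% and at least 55% of replicates individually reaching it, limit read from the data; inconclusive = only one of the two criteria is met; inactive = neither criterion is met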
T cruzi growth-3 – inhibitors of intracellular T. cruzi replication, confirmation, NIH3T3 host cells, beta-gal parasites, cherry-pick, set 2 | AID 651740, 2012 | T. cruzi beta-gal in NIH3T3, GalScreen luminescence, 90 h | inhibition, % at 2.09 µM | 21% of 5,600 active | shares compounds with T cruzi growth-1;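 active = mean inhibition above about 95%, with at least 55% of replicates also reaching it, limit read from the data; inconclusive = meets just one of the two conditions; inactive = meets neither condition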
NIH3T3 tox – cytotoxicity in mouse NIH/3T3 fibroblasts, confirmation, cytotoxicity control for T. cruzi proliferation inhibitor project, cell-based, cherry-pick, single point | cytotoxicity (signal decrease), % at 8.35 µM | NIH/3T3 viability, CellTiter-Glo ATP luminescence, 90 h | shares compounds with T cruzi growth-1 | 14% of 5,600 active;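 active = mean signal decrease across replicates above about 35% based on untreated-well scatter, with enough replicates individually passing, limit read from the data; inconclusive = no rule stated though some were filed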
3T3 cytotox 2 – NIH/3T3 fibroblast cytotoxicity, confirmation, cytotoxicity control, cell-based, cherry-pick, single point, set 2. 56% of 5,600 active. NIH/3T3 viability, CellTiter-Glo ATP luminescence, 90 h. shares compounds with T cruzi growth-1. inhibition, % at 24.9 µM. AID 651744, 2012;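 active = mean loss of cell viability signal at or above a set limit, and enough replicates individually reaching it; inconclusive = meets only the mean limit or only the replicate share; inactive = meets neither condition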
Large screens that a line does not name were inactive (follow-up assays come after a bar, where shown); ! = not active in a repeat. Compounds with a hit are over-represented: about 6.7% of the library has one in this group of screens.

COCC(=O)NC[C@@H]1[C@H](c2ccc(C3=CCCC3)cc2)[C@H](CO)N1C(C)=O	T cruzi growth-1 116 | T cruzi growth-2 96 | T cruzi growth-3 inactive | NIH3T3 tox inactive | 3T3 cytotox 2 inactive
CCCNC(=O)[C@H]1[C@H](CO)[C@H]2Cn3c(ccc(-c4ccccc4F)c3=O)[C@H]2N1C(=O)CC	none
Cc1ccc(S(=O)(=O)N[C@@H]2CC[C@H](CC(=O)NC3CCCCC3)O[C@@H]2CO)cc1	none
C[C@@H]1CCCCO[C@@H](CN(C)Cc2ccc(C(F)(F)F)cc2)[C@H](C)CN([C@@H](C)CO)C(=O)c2cc(NC(=O)CCCN(C)C)ccc2O1	none
Cc1cccc(-c2ccc([C@@H]3[C@H]4CN(CCC(F)(F)F)CCCCN4[C@H]3CO)cc2)c1	T cruzi growth-1 99.2 | T cruzi growth-2 103.3 | T cruzi growth-3 inactive | NIH3T3 tox 41.3 | 3T3 cytotox 2 105.4
Cc1ccc(S(=O)(=O)N(C)C[C@@H]2Oc3ccc(NS(=O)(=O)c4c(C)noc4C)cc3C(=O)N([C@H](C)CO)C[C@H]2C)cc1	none
CCCC(=O)N1CC2(CCN(Cc3cccnc3)CC2)c2c([nH]c3cc(OC)ccc23)[C@@H]1CO	none (no result: T cruzi growth-1)
N#C[C@@H]1[C@@H](c2ccc(C#Cc3cccc(F)c3)cc2)[C@H](CO)N1C(=O)C1CC1	none
Cc1noc(C)c1NC(=O)Nc1ccc2c(c1)C(=O)N([C@H](C)CO)C[C@H](C)[C@H](CN(C)CC1CCCCC1)O2	none
CCC(=O)N1CC[C@@H]2[C@H]1c1cc(C#Cc3cccc(F)c3)ccc1N(C)[C@H]2CO	none
C[C@@H]1CN([C@H](C)CO)C(=O)c2cc(NS(C)(=O)=O)ccc2O[C@H]1CN(C)Cc1ccc2c(c1)OCO2	none
Cc1ccc(S(=O)(=O)N2[C@@H]3CNC[C@H]2C3c2ccc(-c3ccccc3C)cc2)cc1 (stereo partly drawn)	none (no result: T cruzi growth-1)
COc1ccc(S(=O)(=O)N(C)C[C@H]2OCCCC[C@@H](C)Oc3ccc(NS(=O)(=O)c4ccc(F)cc4)cc3C(=O)N([C@H](C)CO)C[C@H]2C)cc1	T cruzi growth-1 114 | T cruzi growth-2 106 | T cruzi growth-3 inactive | NIH3T3 tox inactive | 3T3 cytotox 2 inactive
COc1ccc(S(=O)(=O)Nc2ccc3c(c2)C(=O)N([C@@H](C)CO)C[C@@H](C)[C@@H](CN(C)C(=O)Nc2cccc4ccccc24)OCCCC[C@@H](C)O3)cc1	none (no result: C diff HTS)
C[C@@H]1CN([C@H](C)CO)C(=O)c2cc(NC(=O)Nc3ccc(C(F)(F)F)cc3)ccc2O[C@@H](C)CCCCO[C@@H]1CN(C)S(=O)(=O)c1ccc(Cl)cc1	T cruzi growth-1 102.6 | T cruzi growth-2 105.9 | T cruzi growth-3 inactive | NIH3T3 tox inactive | 3T3 cytotox 2 inactive
C[C@@H]1CN([C@@H](C)CO)C(=O)c2cc(C#Cc3ccncc3)cnc2O[C@H]1CN(C)Cc1ccncc1	none
C[C@@H]1CN([C@H](C)CO)C(=O)c2ccccc2-c2ccccc2CO[C@H]1CN(C)C(=O)Nc1ccnc(N2CCOCC2)c1	T cruzi growth-1 inconclusive | T cruzi growth-2 96 | T cruzi growth-3 inactive | NIH3T3 tox inactive | 3T3 cytotox 2 inactive
Cc1ccc(S(=O)(=O)NCC[C@@H]2CC[C@H](NC(=O)C3CCOCC3)[C@@H](CO)O2)cc1	none
CCCC(=O)Nc1ccc2c(c1)C(=O)N(C)C[C@@H](OC)[C@@H](C)CN(CC1CCCC1)[C@H](C)CO2	none (no result: C diff HTS)
COc1ccc(NC(=O)N(C)C[C@@H]2OCCCC[C@@H](C)Oc3ccc(NC(=O)Nc4ccc(C(F)(F)F)cc4)cc3C(=O)N([C@@H](C)CO)C[C@H]2C)cc1	none
N#C[C@H]1[C@H](c2ccc(C#CCC3CCCC3)cc2)[C@@H](CO)N1C(=O)CN1CCOCC1	none
C[C@@H]1CCCCO[C@@H](CN(C)C(=O)Nc2ccc(C(F)(F)F)cc2)[C@H](C)CN([C@@H](C)CO)C(=O)c2cc(NS(=O)(=O)c3ccc(F)cc3)ccc2O1	none
O=C(Nc1ccc2c(c1)OCO2)N[C@H]1CC[C@@H](CC(=O)N2CCN(c3ccccc3)CC2)O[C@H]1CO	none
C/C=C/c1ccc2c(c1)O[C@@H](CN(C)C(=O)Nc1ccccc1)[C@H](C)CN([C@H](C)CO)S2(=O)=O	none
O=C(C[C@@H]1CC[C@H]2[C@@H](COC[C@@H](O)CN2Cc2ccc3c(c2)OCO3)O1)Nc1ccc(-c2ccccc2)cc1	T cruzi growth-1 103 | T cruzi growth-2 95 | T cruzi growth-3 103 | NIH3T3 tox inactive | 3T3 cytotox 2 94
Cc1ccc(S(=O)(=O)N2CC[C@@H]3[C@H]2c2cc(-c4cccc(C#N)c4)ccc2N(C)[C@H]3CO)cc1	T cruzi growth-1 inconclusive | T cruzi growth-2 104 | T cruzi growth-3 100 | NIH3T3 tox 44 | 3T3 cytotox 2 42
Cc1ccc(S(=O)(=O)N(C)C[C@@H]2OCCCC[C@H](C)Oc3ccc(NS(=O)(=O)c4ccc(F)cc4)cc3C(=O)N([C@@H](C)CO)C[C@H]2C)cc1	none
CC(C)C#Cc1ccc([C@@H]2[C@H](CO)N3CCCCN(C(=O)NC(C)C)C[C@@H]23)cc1	T cruzi growth-1 103 | T cruzi growth-2 101 | T cruzi growth-3 inactive | NIH3T3 tox inactive | 3T3 cytotox 2 85
CCc1csc(N2[C@H](C#N)[C@H](c3ccc(-c4cccc(F)c4)cc3)[C@H]2CO)n1	none
CCCNC(=O)N1CC2(CN(Cc3ccncc3)C2)c2c(n(C)c3cc(OC)ccc23)[C@H]1CO	none (no result: T cruzi growth-1)
C[C@@H]1CN([C@@H](C)CO)C(=O)c2c(c3ccccc3n2C)-c2ccccc2CO[C@@H]1CN(C)S(=O)(=O)c1ccc([N+](=O)[O-])cc1	none (no result: T cruzi growth-1)
C[C@H]1CN([C@@H](C)CO)C(=O)c2cc(NS(=O)(=O)c3ccc(Cl)cc3)ccc2O[C@@H]1CN(C)Cc1ccc(-c2ccccc2)cc1	T cruzi growth-1 111 | T cruzi growth-2 103 | T cruzi growth-3 inactive | NIH3T3 tox inactive | 3T3 cytotox 2 104
CC(C)NC(=O)N(C)C[C@@H]1Oc2ccc(NS(=O)(=O)c3ccc(F)cc3)cc2CC(=O)N([C@@H](C)CO)C[C@H]1C	none
